According to PubChem BioAssay AID588591 (National Center for Advancing Translational Sciences (NCATS), 2011):
About 4,700 (1.2%) of roughly 390,000 compounds were called active. Inconclusive results (about 4%) are left out. Shown is part of a subset that was picked to be rich in actives. A number with no mark means an inactive call. The call rests on the fitted dose curve; in most records, active means well fitted inhibition curve with a large enough effect; inconclusive means small, poorly fitted or top-dose-only effect, or another doubt; inactive means no such curve, though single readings can be large or run the other way.

target: DNA polymerase eta (Homo sapiens) (UniProt Q9Y253); experiment: qHTS for Inhibitors of Polymerase Eta; conditions: recombinant Pol eta, fluorescent DNA replication assay; series mostly up to 114 µM; activity change, negative = inhibition: at the top concentration
Procedure, shortened: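 Pol eta (10 nM) was preincubated with compounds for 15 min at room temperature, after which fluorescent replication substrate (50 nM final) was added to start the reaction. Fluorescence was read kinetically at 0 and 10 min.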
On the % scale 0 is the no-effect control and ±100 the full control effect; potency means the concentration at half of the fitted maximal effect.

Sequence of DNA polymerase eta (Homo sapiens) (Q9Y253 whole entry, looked up): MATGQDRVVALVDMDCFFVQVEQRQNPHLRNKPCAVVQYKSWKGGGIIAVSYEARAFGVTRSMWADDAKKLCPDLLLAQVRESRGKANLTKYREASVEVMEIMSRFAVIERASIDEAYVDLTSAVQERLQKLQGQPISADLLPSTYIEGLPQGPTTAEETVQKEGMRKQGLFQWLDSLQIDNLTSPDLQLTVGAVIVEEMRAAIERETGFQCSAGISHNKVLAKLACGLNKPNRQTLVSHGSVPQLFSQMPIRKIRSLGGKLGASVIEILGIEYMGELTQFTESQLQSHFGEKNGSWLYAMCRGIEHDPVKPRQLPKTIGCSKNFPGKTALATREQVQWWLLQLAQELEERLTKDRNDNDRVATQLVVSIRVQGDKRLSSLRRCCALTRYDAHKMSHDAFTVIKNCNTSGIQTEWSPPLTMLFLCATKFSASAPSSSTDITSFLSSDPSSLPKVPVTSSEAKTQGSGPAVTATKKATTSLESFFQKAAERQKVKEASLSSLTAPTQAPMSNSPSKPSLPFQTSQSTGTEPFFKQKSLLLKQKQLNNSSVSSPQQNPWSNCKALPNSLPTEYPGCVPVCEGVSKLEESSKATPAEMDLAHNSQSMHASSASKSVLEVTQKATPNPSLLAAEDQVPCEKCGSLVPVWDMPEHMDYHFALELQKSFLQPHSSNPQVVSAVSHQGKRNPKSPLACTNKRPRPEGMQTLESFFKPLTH

Compound | activity change, negative = inhibition [%] | Potency
Cc1ccccc1CSc1nc(-c2ccccc2)nc2c1Cc1c(CO)cnc(C)c1O2 | -10.2 | –
Cc1nnc(SCC(=O)NCc2cccs2)[nH]c1=O | -2.58 | –
Cc1ccc2nc(SCC(=O)Nc3cccc4ccccc34)nc(=O)n2c1 | -0.878 | –
CCc1ccc(C2C(C(=O)Nc3ccccc3)=C(C)Nc3c(C(=O)Nc4ccc(C)cc4)cnn32)cc1 (centres undefined) | -11.1 | –
Cc1cc(C)c(NC(=O)CSc2nc3nccnc3c(=O)n2CCc2c[nH]c3ccccc23)c(C)c1 | 9.05 | –
CCN(CC)c1nn2c(=O)c(C(=O)NCCc3ccccc3)cnc2s1 | 3.4 | –
CCSC1=C(C#N)C(=O)n2c1cc1c2CCCC1 | – | 12.6 µM (active)
C[C@H](CO)N1C[C@H](C)[C@H](CN(C)C(=O)Nc2ccc(C(F)(F)F)cc2)Oc2c(NC(=O)c3ccncc3)cccc2C1=O | – | 89.1 µM (active)
O=C(CC1N=C2c3ccccc3N=C(SCc3cccc(Cl)c3)N2C1=O)NCc1ccc2c(c1)OCO2 (centres undefined) | -4.09 | –
CCOC(=O)C1=C(c2ccccc2)Nc2ncnn2C1c1ccc(Cl)cc1 (centres undefined) | -18.3 | –
COc1cc([C@H](Cc2ccccc2)NC(C)=O)oc(=O)c1 | – | 20 µM (active)
Cc1ccc(-n2nc(C)c3c(C)cc(=O)n(CC(=O)Nc4ccc(C(C)C)cc4)c32)cc1 | -4.68 | –
CCOC(=O)Cn1c(=O)n(-c2ccccc2OC)c2nc(-c3cccc(F)c3)nc(C(N)=O)c21 | -17 | –
COc1cccc(CNC(=O)CN2C(=O)CCc3cc(S(=O)(=O)N4CCOCC4)ccc32)c1 | -7.78 | –
COc1ccc(C2=CC(c3ccccc3Cl)n3nc(-c4ccc(Cl)cc4)nc3N2)cc1 (centres undefined) | -22.5 | –
CC(NC(=O)COC(=O)c1ccc(Cl)cc1O)c1ccc(F)cc1 (centres undefined) | -13.8 | –
Cc1ccc2nc(COc3ccc(NC(=O)COc4ccccc4F)cc3)cc(=O)n2c1 | -15.3 | –
O=C(CSc1ncc(S(=O)(=O)c2ccc(Br)cc2)c(=O)[nH]1)Nc1ccc2c(c1)OCCO2 | -18.1 | –
COc1ccc(NC(=O)C(=O)NCc2ccco2)cc1 | 1.33 | –
CCOc1ccc(S(=O)(=O)N2CCC(C(=O)NCc3ccccn3)CC2)cc1Cl | 2.78 | –
NC(=O)CSc1nnc(NC(=O)c2ccc(Br)o2)s1 | – | 20 µM (active)
Cc1c(C)n2c(SCC(=O)N3CCCC3)nnc2[nH]c1=O | -18.5 | –
CCOc1ccccc1NC(=O)Cn1c(=O)n(Cc2ccccc2)c(=O)c2c(C)c(C(=O)N(C)C)sc21 | -27 | –
CC(=O)c1sc2nc(SCC(=O)N3CCCCC3)[nH]c(=O)c2c1C | – | 10 µM (active)
